Test results: PubChem BioAssay AID1159580 (chemical genetic matrix, 2015)
Several values for one entry are separate records, joined by “and”; a condition that tells them apart may be missing. Equal entries are not always repeated. Hit rate of the full screen: of about 5,500 compounds, about 2,000 (36%) were called active. Roughly 18% stayed inconclusive and do not appear here. No stated cut-off is given here; in the data, active means normalized growth mostly below about 0.91 (no sharp cut-off); inconclusive means no clear call, values can overlap the other calls; inactive means mostly above about 0.92. The list shows a part of the results.

Test: chemical genetic growth profiling, strain panel (AID 1159580);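 further: tested at 20 µM; growth read once vehicle control cultures reached saturation at 30 °C; 1 = growth at the plate median or of vehicle wells; lower values mean less growth of the strain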
Conditions: S. cerevisiae deletion strains, growth OD

Measured: normalized growth

COC(=O)C1[C@H]2C[C@H]3c4[nH]c5ccccc5c4CCN3C[C@@H]2CC[C@@H]1O (some centres not stated)
inactive: locus YAL013W, strain DEP1, hits give low values 1.02 | locus YAL021C, strain ccr4, hits give low values 0.991 | locus YAL026C, strain drs2, hits give low values 0.981 | locus YAL030W, strain snc1, hits give low values 0.976 | locus YBL061C, strain skt5, hits give low values 0.982 | locus YBR009C, strain hhf1, hits give low values 0.978 | locus YBR021W, strain FUR4, hits give low values 1.01 | locus YBR023C, strain chs3, hits give low values 0.964 | locus YBR171W, strain sec66, hits give low values 0.96 | locus YBR229C, strain ROT2, hits give low values 1 | locus YBR231C, strain swc5, hits give low values 0.965 | locus YBR279W, strain paf1, hits give low values 0.962 | locus YCL011C, strain gbp2, hits give low values 0.954 | locus YCL016C, strain dcc1, hits give low values 0.973 | locus YCL029C, strain bik1, hits give low values 1.03 | locus YCL061C, strain MRC1, hits give low values 0.976 | locus YCL069W, strain vba3, hits give low values 0.981 | locus YCR088W, strain abp1, hits give low values 0.977 | locus YDL005C, strain med2, hits give low values 0.971 | locus YDL035C, strain GPR1, hits give low values 1.02 | locus YDL040C, strain nat1, hits give low values 0.974 | locus YDL074C, strain BRE1, hits give low values 1.05 | locus YDL101C, strain DUN1, hits give low values 1.01 | locus YDL134C, strain PPH21, hits give low values 1.02 | locus YDL185W, strain tfp1, hits give low values 1.02 | locus YDL192W, strain arf1, hits give low values 1.02 | locus YDR001C, strain nth1, hits give low values 0.964 | locus YDR069C, strain doa4, hits give low values 0.954 | locus YDR101C, strain arx1, hits give low values 1.01 | locus YDR137W, strain rgp1, hits give low values 0.945 | locus YDR150W, strain NUM1, hits give low values 1.01 | locus YDR159W, strain sac3, hits give low values 0.925 | locus YDR162C, strain NBP2, hits give low values 1.01 | locus YDR195W, strain ref2 0.943 | locus YDR297W, strain sur2, hits give low values 0.979 | locus YDR318W, strain mcm21, hits give low values 1.03 | locus YDR334W, strain swr1, hits give low values 0.946 | locus YDR335W, strain msn5, hits give low values 0.97 | locus YDR388W, hits give low values 1.02 | locus YDR392W, strain spt3, hits give low values 1.01 | locus YDR502C, strain sam2, hits give low values 1.01 | locus YEL003W, strain gim4, hits give low values 0.97 | locus YEL037C, strain rad23, hits give low values 0.979 | locus YEL061C, strain CIN8 (second series), hits give low values 0.962 | locus YEL061C, strain CIN8, hits give low values 1.01 | locus YER015W, strain faa2, hits give low values 0.983 | locus YER016W, strain bim1, hits give low values 0.982 | locus YER110C, hits give low values 1.01 | locus YER111C, strain swi4, hits give low values 0.986 | locus YER155C, strain BEM2 (second series), hits give low values 0.945 | locus YER155C, strain BEM2, hits give low values 1.01 | locus YER167W, strain BCK2, hits give low values 1.01 | locus YFR010W, strain ubp6, hits give low values 0.952 | locus YGL078C, strain dbp3, hits give low values 1.01 | locus YGL086W, strain mad1, hits give low values 1 | locus YGL167C, strain pmr1, hits give low values 0.944 | locus YGL173C, strain kem1, hits give low values 0.989 | locus YGL227W, strain vid30, hits give low values 0.962 | locus YGL240W, strain doc1, hits give low values 0.954 | locus YGL248W, strain PDE1, hits give low values 1.01 | locus YGL253W, strain hxk2, hits give low values 0.975 | locus YGR078C, strain PAC10, hits give low values 1.03 | locus YGR135W, strain pre9, hits give low values 1.01 | locus YGR229C, strain SMI1, hits give low values 1.01 | locus YGR252W, strain gcn5, hits give low values 0.976 | locus YHR013C, strain ard1, hits give low values 0.979 | locus YHR027C, strain rpn1, hits give low values 0.972 | locus YHR030C, strain SLT2, hits give low values 1.02 | locus YHR079C, strain IRE1 (second series), hits give low values 1.02 | locus YHR079C, strain IRE1, hits give low values 1.02 | locus YHR094C, strain hxt1, hits give low values 1.01 | locus YHR129C, strain ARP1, hits give low values 0.999 | locus YHR142W, strain chs7, hits give low values 0.983 | locus YHR200W, strain rpn10, hits give low values 1.02 | locus YIL066C, strain RNR3, hits give low values 1.02 | locus YIL073C, strain SPO22, hits give low values 1.05 | locus YIL125W, strain kgd1, hits give low values 1.01 | locus YIR030C, strain dcg1, hits give low values 1.02 | locus YJL092W, strain hpr5, hits give low values 0.982 | locus YJL095W, strain BCK1 (second series), hits give low values 0.981 | locus YJL095W, strain BCK1, hits give low values 1.05 and 1.01 | locus YJL115W, strain asf1, hits give low values 0.966 | locus YJL129C, strain trk1, hits give low values 0.977 | locus YJL134W, strain LCB3, hits give low values 1.01 | locus YJL154C, strain vps35, hits give low values 0.964 | locus YJL164C, strain tpk1, hits give low values 1 | locus YJL166W, strain qcr8, hits give low values 0.953 | locus YJL168C, strain set2, hits give low values 1.02 | locus YJL187C, strain SWE1 (second series), hits give low values 1.03 | locus YJL187C, strain SWE1, hits give low values 0.98 | locus YJR043C, strain POL32, hits give low values 1.02 | locus YJR066W, strain TOR1, hits give low values 1.02
